For test [1], the target named is RAC-alpha serine/threonine-protein kinase (Homo sapiens) (UniProt P31749). The conditions noted are these: at 0.1 µM.
For test [2] the target is unchanged. The conditions noted are these: at 1 µM.
The target in test [3] is RAC-beta serine/threonine-protein kinase (Homo sapiens) (UniProt P31751). The settings on record: at 0.1 µM.
The target is the same in test [4]. The conditions noted are these: at 1 µM.
In test [5] the target is RAC-gamma serine/threonine-protein kinase (Homo sapiens) (UniProt Q9Y243). The settings on record: at 0.1 µM.
The target is the same in test [6]. The conditions noted are these: at 1 µM.
The target of test [7] is G protein-coupled receptor kinase 6 (Homo sapiens) (UniProt P43250). The conditions noted are these: at 0.1 µM.
For test [8] the target is unchanged. The conditions noted are these: at 1 µM.
Test [9] concerns the target T1, Rhodopsin kinase GRK7 (Homo sapiens) (UniProt Q8WTQ7).
T1 sequence (whole entry): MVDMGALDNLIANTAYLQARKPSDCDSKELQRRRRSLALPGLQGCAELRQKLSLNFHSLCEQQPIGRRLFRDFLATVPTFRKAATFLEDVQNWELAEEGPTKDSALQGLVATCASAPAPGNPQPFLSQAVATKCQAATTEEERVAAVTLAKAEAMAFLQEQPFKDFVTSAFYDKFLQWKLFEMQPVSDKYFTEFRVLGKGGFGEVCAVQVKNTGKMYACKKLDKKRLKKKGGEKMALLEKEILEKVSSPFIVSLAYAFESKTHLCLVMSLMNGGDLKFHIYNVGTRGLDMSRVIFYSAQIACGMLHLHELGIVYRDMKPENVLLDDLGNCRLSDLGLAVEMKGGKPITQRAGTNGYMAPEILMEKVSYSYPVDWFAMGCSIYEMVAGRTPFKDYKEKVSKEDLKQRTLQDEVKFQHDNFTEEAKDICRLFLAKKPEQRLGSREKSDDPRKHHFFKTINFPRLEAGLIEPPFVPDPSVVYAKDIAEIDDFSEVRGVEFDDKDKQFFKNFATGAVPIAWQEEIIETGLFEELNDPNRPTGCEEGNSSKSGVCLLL
The settings on record: at 0.1 µM.

Test [10] has as its target T1, Rhodopsin kinase GRK7 (Homo sapiens). The settings on record: at 1 µM.
In test [11] the target is Serine/threonine-protein kinase MRCK alpha (Homo sapiens) (UniProt Q5VT25). The conditions noted are these: at 0.1 µM.
The target is the same in test [12]. The conditions noted are these: at 1 µM.
Test [13] has as its target Serine/threonine-protein kinase MRCK beta (Homo sapiens) (UniProt Q9Y5S2). The settings on record: at 0.1 µM.
For test [14] the target is unchanged. The settings on record: at 1 µM.
Test [15] deals with Ribosomal protein S6 kinase alpha-5 (Homo sapiens) (UniProt O75582). The settings on record: at 0.1 µM.
For test [16] the target is unchanged. The conditions noted are these: at 1 µM.
In test [17] the target is Ribosomal protein S6 kinase alpha-4 (Homo sapiens) (UniProt O75676). The settings on record: at 0.1 µM.
Test [18] has the same target. The settings on record: at 1 µM.
Test [19] concerns the target Ribosomal protein S6 kinase beta-1 (Homo sapiens) (UniProt P23443). The conditions noted are these: at 0.1 µM.
For test [20] the target is unchanged. The conditions noted are these: at 1 µM.

The inhibition is the drop in the measured response relative to a control, in per cent.

Chain of Serine/threonine-protein kinase MRCK alpha (Homo sapiens) (Q5VT25 whole entry): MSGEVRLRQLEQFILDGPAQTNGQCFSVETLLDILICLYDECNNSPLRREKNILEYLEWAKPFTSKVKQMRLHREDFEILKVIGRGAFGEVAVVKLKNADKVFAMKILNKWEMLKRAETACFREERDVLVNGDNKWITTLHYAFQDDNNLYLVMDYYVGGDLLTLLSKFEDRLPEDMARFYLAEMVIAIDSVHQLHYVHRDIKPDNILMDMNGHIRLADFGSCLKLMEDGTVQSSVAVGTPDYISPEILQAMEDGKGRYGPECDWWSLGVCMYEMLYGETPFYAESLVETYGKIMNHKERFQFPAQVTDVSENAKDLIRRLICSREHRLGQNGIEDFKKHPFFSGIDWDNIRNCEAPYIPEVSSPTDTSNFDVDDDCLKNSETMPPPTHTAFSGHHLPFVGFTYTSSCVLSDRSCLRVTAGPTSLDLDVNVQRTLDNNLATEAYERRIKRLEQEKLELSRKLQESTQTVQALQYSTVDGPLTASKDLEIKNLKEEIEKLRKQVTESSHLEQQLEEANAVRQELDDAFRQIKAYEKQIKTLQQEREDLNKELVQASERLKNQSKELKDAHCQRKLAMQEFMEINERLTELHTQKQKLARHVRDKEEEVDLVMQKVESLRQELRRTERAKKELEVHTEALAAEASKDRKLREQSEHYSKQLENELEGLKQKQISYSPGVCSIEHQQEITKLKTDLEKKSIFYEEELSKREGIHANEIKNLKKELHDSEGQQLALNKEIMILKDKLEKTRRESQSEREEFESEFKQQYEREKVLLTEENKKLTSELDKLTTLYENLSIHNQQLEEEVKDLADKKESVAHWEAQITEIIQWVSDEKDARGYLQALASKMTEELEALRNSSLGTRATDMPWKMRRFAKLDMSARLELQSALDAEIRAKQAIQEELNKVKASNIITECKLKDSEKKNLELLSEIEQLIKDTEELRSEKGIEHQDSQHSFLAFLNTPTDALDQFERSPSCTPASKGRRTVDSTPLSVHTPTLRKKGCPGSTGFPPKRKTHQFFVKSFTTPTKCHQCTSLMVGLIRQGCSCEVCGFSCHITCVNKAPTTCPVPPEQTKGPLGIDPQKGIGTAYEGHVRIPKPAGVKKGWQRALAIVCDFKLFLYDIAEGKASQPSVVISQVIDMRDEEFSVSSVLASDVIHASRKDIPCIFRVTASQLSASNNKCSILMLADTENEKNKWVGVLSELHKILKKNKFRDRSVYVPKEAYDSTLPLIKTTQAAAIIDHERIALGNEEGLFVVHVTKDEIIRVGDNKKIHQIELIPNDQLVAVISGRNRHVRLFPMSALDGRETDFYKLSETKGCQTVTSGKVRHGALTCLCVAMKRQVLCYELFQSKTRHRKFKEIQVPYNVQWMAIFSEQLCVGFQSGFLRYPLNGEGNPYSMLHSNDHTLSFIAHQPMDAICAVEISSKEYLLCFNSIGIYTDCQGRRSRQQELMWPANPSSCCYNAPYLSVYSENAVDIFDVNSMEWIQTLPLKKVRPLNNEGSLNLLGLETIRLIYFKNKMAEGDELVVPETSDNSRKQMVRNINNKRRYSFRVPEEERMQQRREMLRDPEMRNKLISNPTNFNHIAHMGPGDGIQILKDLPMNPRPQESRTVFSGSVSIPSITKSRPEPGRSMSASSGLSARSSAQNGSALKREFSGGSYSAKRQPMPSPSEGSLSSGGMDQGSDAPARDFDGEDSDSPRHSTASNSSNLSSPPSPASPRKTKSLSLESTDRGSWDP
Chain of RAC-alpha serine/threonine-protein kinase (Homo sapiens) (P31749 whole entry): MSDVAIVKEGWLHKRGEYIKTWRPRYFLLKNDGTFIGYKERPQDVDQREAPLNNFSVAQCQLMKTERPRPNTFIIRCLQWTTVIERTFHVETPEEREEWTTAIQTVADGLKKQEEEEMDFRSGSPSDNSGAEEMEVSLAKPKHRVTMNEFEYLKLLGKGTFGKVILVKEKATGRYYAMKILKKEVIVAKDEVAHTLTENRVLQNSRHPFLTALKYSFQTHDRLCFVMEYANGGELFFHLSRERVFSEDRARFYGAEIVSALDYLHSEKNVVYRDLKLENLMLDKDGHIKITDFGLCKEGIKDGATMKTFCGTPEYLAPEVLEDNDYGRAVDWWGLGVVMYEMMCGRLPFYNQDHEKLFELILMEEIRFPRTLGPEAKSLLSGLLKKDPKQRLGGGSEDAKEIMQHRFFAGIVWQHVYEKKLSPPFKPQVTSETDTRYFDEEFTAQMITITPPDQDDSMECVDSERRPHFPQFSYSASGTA
Chain of Serine/threonine-protein kinase MRCK beta (Homo sapiens) (Q9Y5S2 whole entry): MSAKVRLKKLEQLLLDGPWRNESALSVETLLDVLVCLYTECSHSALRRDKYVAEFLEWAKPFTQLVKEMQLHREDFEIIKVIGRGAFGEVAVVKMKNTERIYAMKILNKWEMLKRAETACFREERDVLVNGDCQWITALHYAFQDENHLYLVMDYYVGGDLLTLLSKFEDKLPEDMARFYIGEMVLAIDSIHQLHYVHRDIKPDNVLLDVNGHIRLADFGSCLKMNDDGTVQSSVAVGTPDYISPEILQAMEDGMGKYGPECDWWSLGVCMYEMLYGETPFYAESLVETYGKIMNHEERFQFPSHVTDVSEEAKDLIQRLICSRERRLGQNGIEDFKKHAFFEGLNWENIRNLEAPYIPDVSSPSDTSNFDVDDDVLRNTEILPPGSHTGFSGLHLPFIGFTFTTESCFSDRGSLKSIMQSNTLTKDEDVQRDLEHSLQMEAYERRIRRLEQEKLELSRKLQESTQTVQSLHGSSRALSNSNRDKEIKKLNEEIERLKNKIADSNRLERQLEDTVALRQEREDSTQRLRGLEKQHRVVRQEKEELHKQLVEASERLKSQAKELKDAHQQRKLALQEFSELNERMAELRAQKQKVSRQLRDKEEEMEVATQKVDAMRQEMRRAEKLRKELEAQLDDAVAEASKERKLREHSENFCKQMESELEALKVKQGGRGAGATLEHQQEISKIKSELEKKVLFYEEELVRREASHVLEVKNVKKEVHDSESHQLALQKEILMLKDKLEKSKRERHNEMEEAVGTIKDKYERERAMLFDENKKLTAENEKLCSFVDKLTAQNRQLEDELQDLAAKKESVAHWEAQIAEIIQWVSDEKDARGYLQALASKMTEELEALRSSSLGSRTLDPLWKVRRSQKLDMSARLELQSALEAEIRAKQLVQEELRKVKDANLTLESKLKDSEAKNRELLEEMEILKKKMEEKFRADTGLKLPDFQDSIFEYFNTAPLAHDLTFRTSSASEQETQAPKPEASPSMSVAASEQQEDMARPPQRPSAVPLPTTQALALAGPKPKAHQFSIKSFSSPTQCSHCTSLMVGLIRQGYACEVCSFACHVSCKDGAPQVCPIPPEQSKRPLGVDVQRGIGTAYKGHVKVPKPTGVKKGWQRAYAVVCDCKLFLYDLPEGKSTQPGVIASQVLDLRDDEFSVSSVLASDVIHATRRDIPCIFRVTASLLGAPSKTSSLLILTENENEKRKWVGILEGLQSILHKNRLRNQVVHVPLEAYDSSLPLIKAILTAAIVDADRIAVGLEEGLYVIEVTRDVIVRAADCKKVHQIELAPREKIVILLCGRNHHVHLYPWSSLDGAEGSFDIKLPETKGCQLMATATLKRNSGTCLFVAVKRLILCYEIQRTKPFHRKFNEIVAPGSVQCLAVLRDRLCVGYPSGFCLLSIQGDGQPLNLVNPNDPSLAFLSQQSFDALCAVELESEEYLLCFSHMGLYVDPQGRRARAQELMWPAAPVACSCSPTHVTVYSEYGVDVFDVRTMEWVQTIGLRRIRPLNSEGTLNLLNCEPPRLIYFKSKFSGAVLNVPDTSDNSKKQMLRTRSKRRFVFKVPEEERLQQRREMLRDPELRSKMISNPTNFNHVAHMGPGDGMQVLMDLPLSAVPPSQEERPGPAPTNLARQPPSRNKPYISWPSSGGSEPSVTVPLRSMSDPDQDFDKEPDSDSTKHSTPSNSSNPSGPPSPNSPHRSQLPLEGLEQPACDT
Chain of Ribosomal protein S6 kinase alpha-5 (Homo sapiens) (O75582 whole entry, looked up): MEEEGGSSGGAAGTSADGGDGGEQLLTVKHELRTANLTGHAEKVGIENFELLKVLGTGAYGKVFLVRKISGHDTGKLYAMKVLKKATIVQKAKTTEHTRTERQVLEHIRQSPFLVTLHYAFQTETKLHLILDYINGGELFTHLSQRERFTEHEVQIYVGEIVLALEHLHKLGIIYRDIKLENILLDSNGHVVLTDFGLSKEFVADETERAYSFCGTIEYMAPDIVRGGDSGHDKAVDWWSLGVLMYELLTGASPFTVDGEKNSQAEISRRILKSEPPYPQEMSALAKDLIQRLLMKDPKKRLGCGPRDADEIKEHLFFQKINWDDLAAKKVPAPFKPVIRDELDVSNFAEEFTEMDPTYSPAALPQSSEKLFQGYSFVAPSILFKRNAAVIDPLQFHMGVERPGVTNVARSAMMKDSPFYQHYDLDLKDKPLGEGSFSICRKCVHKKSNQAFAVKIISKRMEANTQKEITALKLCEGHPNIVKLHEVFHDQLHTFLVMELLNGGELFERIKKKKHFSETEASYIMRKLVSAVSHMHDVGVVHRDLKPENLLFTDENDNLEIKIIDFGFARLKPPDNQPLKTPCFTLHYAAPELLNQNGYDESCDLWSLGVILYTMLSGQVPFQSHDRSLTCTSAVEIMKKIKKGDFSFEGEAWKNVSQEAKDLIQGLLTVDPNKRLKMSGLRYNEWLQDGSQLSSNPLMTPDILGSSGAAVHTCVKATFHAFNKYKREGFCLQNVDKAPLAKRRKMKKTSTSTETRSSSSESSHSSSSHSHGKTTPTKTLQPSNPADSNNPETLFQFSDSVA

Consider `COC(=O)Nc1nc2ccc(Oc3ccc(NC(=O)Nc4cc(C(F)(F)F)ccc4F)cc3)cc2s1`, for which the inhibition is -0.37% in test [1]; -0.66% in test [2]; -0.14% in test [3]; -0.64% in test [4]; 1.34% in test [5]; -0.4% in [6]. Further, the inhibition in [7] was -1.28%; in test [8], -1.53%; in test [9], -0.68%; in [10] it was 6.1%; in [11] it was -0.38%; in test [12], -1.54%. In addition, the inhibition in test [13] is 0.73%; in test [14] it was 1.68%; in [15] it was 0.52%; in [16], 0.93%; in [17] it was 1.67%; in [18], 2.86%. In addition, the inhibition is 6.33% in [19] and 23.2% in [20].
`c1cnn2ncc(-c3ccnc(NCCCN4CCOCC4)n3)c2c1`: the inhibition in test [1] is 0.48%; in test [2] it was 0.29%; in test [3] it was 1.29%; in test [4], 1.85%; in test [5], 1.38%; in test [6] it was 1.68%. The inhibition in test [7] was 4.92%; in test [8], 3.86%; in [9], 20.1%; in [10], 15.5%; in [11], -0.89%; in test [12] it was -2.56%. Besides, the inhibition in test [13] turned out to be 0.55%; in [14] it was 3.84%; in [15], 6.61%; in test [16], 6.41%; in test [17], 5.88%; in [18], 7.41%. Also, the inhibition in test [19] was found to be 2.05%; in test [20], 2.73%.
For the compound `OCCCNc1nccc(-c2c(-c3ccc(F)cc3)nn3cc(C(F)(F)F)ccc23)n1`, the inhibition in test [1] is 0.44%; in test [2], 0.71%; in test [3] it was 1.9%; in test [4], 0.18%; in [5] it was 0.6%; in test [6], 0%. Moreover, the inhibition is 1.18% in test [7]; -2.71% in [8]; -0.28% in [9]; -8.21% in test [10]; 0.26% in [11]; -1.54% in test [12]. Besides, the inhibition in [13] is 0.31%; in test [14], 1.86%; in test [15] it was 4.64%; in test [16] it was 4.76%; in test [17], 2.6%; in [18], 5.75%. The figures for the inhibition in test [19] and in [20] were 3.2% and 2.94%, respectively.
As for `COc1cc(Nc2ncc(-c3ccccc3)o2)cc(OC)c1`, the inhibition was determined as 1.36% in test [1]; 1.33% in [2]; 1.9% in test [3]; 2.08% in test [4]; 0.79% in [5]; 3.26% in [6]. Also, the inhibition in test [7] was 0.04%; in test [8], -0.63%; in test [9], 19.2%; in [10] it was 18.7%; in [11], -6.08%; in test [12], -1.27%. The inhibition was -0.81% in [13]; 0.65% in test [14]; 2.3% in test [15]; -0.44% in [16]; 2.85% in test [17]; 2.84% in [18]. Moreover, the inhibition was 2.08% in [19] and 3.04% in test [20].
Consider `CS(=O)(=O)CCNCc1ccoc1-c1ccc2ncnc(Nc3ccc(OCc4ccccc4)cc3)c2c1`, for which the inhibition in test [1] is -0.19%; in [2] it was 0.18%; in test [3], -0.24%; in test [4] it was 0.41%; in test [5] it was -0.09%; in [6], 2.03%. Also, the inhibition was 0.69% in test [7]; 1.77% in [8]; 4.11% in test [9]; -0.84% in test [10]; -1.71% in [11]; -3.38% in [12]. The inhibition was -0.65% in test [13]; -2.47% in [14]; -0.3% in test [15]; -2.16% in test [16]; 0.88% in test [17]; -1.22% in [18]. Further, the inhibition in test [19] is -1.12%; in test [20], -1.32%.
Regarding `Cc1cc(O)cc(C)c1/C=C/c1cncc(C(=O)OC(C)(C)C)c1`, the inhibition in test [1] was 0.38%; in test [2], 0.97%; in test [3] it was 1.75%; in test [4], 0.98%; in test [5], 1.33%; in [6], 1.34%. Moreover, the inhibition amounted to 2.27% in [7]; 2.46% in test [8]; 7.07% in [9]; 6.87% in test [10]; 0.35% in test [11]; 1.93% in [12]. The inhibition was found to be 1.45% in test [13]; 2.65% in [14]; 1.89% in test [15]; 3.7% in [16]; 1.86% in [17]; 3.1% in test [18]. In addition, the results for the inhibition in [19] and in test [20] were 0.44% and 0.31%, respectively.
`Fc1ccc(Nc2nccc(-c3c(-c4ccc(C(F)(F)F)cc4)nn4ncccc34)n2)cc1F`: the inhibition was found to be 1.15% in [1]; 1.34% in [2]; 0.91% in [3]; 1.4% in [4]; 1.72% in test [5]; 1.36% in test [6]. The inhibition was 0.33% in test [7]; -0.08% in test [8]; 2.15% in test [9]; -0.32% in test [10]; -0.28% in [11]; -1.12% in test [12]. For the same compound, the inhibition in test [13] is -0.35%; in test [14], 1.04%; in test [15], 2.66%; in test [16] it was 2.7%; in test [17], -0.61%; in [18], 2%. Also, the values for the inhibition in test [19] and in test [20] were 1.31% and 0.33%, respectively.

The values above are taken from ChEMBL document CHEMBL1961873, “Compounds: GSK PKIS; Assays: Nanosyn kinase panel” (2012).
